Results reported in the supplement of paper PMC3724861.
The full list was thinned out, with hits kept by preference. The true hit rate is not given. Values without a mark were called inactive.

tested on: T1, Caupolican (Caup) homeodomain DNA-binding domain; assay: PBM E-score (8-mer, recovered from the published 9-mer minima) (E-score (dimensionless, -0.5 to 0.5)); Drosophila protein; higher = stronger relative binding preference, active = 0.31 or more
T1 sequence: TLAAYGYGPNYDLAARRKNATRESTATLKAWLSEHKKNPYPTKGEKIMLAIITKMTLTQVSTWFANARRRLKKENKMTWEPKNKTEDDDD
In short: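 An enrichment score, with higher meaning stronger, expresses relative binding preference for each short DNA word. The protein used was Caup's homeodomain DNA-binding domain (residues 214-303), produced by in vitro transcription and translation and tested at 100 nM on custom-designed protein binding microarrays. The 8-mer values were recovered from published 9-mer scores, each equal to the lower of its two constituent 8-mer scores.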

Sequence | PBM E-score
GATACAGA | 0.164
GGGACAAC | 0.178
ATTGTACG | 0.203
GCACCGCA | -0.175
ATGTTCGA | 0.34 (active)
AATGTTCC | 0.2
AATCGTGT | 0.324 (active)
CCCATGTA | 0.326 (active)
GGGGTAAC | -0.00369
ACATGTAC | ≥ 0.48 (active)
ACTTTACC | 0.122
AACATATT | ≥ 0.347 (active)
GATAGATA | 0.08
AAAACAAT | 0.177
GTGTCACA | 0.29
CAGGTCGG | -0.0619
ACTAGCGC | -0.134
CCCAGCAG | -0.201
GTGTCAAA | 0.294
ATATATAC | 0.181
AGTGACAA | 0.255
CTTTGTCA | 0.0793
CGCCCCCA | -0.285
GTTGTACA | 0.388 (active)

Sequence | PBM E-score
GATTACTA | 0.184
CCATATTA | 0.105
AACGTGAG | -0.0335
AAAACTCC | -0.138
GAATGTTA | 0.234
CACATAAA | 0.121
CTGTGTAC | 0.272
ATCATGCG | 0.0113
ATATGTGA | 0.25
ACGTACAC | 0.333 (active)
AGAGGTAC | 0.0429
GACAGCAC | 0.0877
AGAACACA | ≥ 0.317 (active)
ATATGTCC | 0.261
AATCTTAG | -0.0734
AGGTTGTG | 0.133
AGATGTTC | 0.286
GTGTGAAC | 0.0865
ACAATTCG | 0.163
ATGGTACC | 0.0486
GTGAACAC | 0.256
ACGACAAG | ≥ 0.317 (active)
CTTGTCGA | 0.303
ACGATTTG | 0.11

Sequence | PBM E-score
GTGATGAA | 0.0845
CATTTCTA | 0.102
CCATGAAC | 0.0647
ATGTAGCC | 0.145
CCGCATAG | -0.0554
ATACACAA | ≥ 0.341 (active)
CGGAGTGC | -0.159
ACATAACA | 0.332 (active)
CACTAAAG | -0.125
AACATAGA | 0.232
AAAACATT | 0.252
GCATGCTA | 0.0372
TACACGGA | 0.375 (active)
GAGCTCAA | -0.094
TAATGTCA | 0.258
TACATGCA | 0.371 (active)
CAAACACA | 0.265
CGGTGAAA | -0.001
CTAGTAAA | 0.211
AAGGAATT | -0.0309
CTTGTTCC | ≥ 0.337 (active)
ATGAACAG | 0.22
AGCGACAG | 0.105
AGACTGCG | -0.129

Sequence | PBM E-score
ATGTACGG | 0.211
GAAACTGC | -0.184
GCACACAC | 0.0659
ACCGTCCT | -0.0635
GCTTGGAC | -0.0623
CTCGTGTA | 0.27
GCCATGCC | -0.149
CGACAAGA | 0.317 (active)
AACATATA | 0.323 (active)
CCTGTAAA | 0.131
CATGTACC | 0.416 (active)
ACAGTTGC | 0.0312
ACAATGTC | 0.316 (active)
TCCATGGA | 0.0552
ATATTACG | 0.16
TGTTGTAA | 0.377 (active)
ACCATAAT | 0.119
ATAATCAG | 0.101
CTCTGAAG | -0.17
ACAAGCAC | 0.246
AGCGTGTC | 0.231
CCTTGTTC | 0.24
CAGTTAGA | -0.0838
ATGTTAAG | 0.283

Sequence | PBM E-score
CTACAACA | 0.332 (active)
AATGTAGC | 0.0881
GAAGACTC | -0.0665
CTGTACGC | 0.037
AAACATTT | 0.252
AGGTTGTA | ≥ 0.333 (active)
ATGTTGTA | 0.431 (active)
ACACGACC | 0.215
CGTAAAAC | -0.0282
CATGTTCG | 0.399 (active)
GGCTAGGA | -0.114
TCAGTTAA | 0.0667
AGTTCAAC | 0.0449
ACTACAGG | 0.199
CGTCCGGC | -0.219
ATACAAGG | 0.283
AACAACCC | 0.247
GTGTACAA | 0.396 (active)
GCCCGTCC | -0.243
CAATGTAC | 0.287
ATACATGC | 0.374 (active)
